Drawing on PubChem BioAssay AID372 (MTDP, 2006), this text covers inhibition for 98 compounds.

Molecules are shown by their SMILES. The whole screen tested about 100,000 compounds, of which about 770 (0.77%) were called active. What follows is part of a selection rich in actives, with near analogues and random picks from the rest. Unmarked numbers belong to inactive results. No stated cut-off is given here; in the data, active means inhibition above about 50%; inactive means the rest.

In the test the target is Gag-Pol polyprotein (Human immunodeficiency virus type 1 group M subtype B (isolate HXB2)) (UniProt P04585). Description: RNase H inhibition, HIV 1 Gag Pol polyprotein, FRET biochemical assay, screening (AID 372). The settings on record: HIV-1 RT RNase H, FRET RNA/DNA substrate fluorescence; at 10 µM; active compounds read high.
In the case of `COc1cc(NC(=O)c2cccc(Cl)c2)ccc1NC(=O)c1cc2ccccc2o1`, the inhibition was 34%.
Take `CCCOc1ccc(/C=C2\C(=O)N(c3ccc(S(N)(=O)=O)cc3)N=C2C)cc1OC`: the inhibition was 6%.
On to `CN1C(=O)/C(=C\c2cccc(OCc3ccc(Cl)cc3Cl)c2)SC1=S`, for which the inhibition is 11%.
Regarding `CCOC(=O)C1=C(C)N=c2s/c(=C\c3ccc(OC)c(Br)c3)c(=O)n2C1c1ccccc1Cl` (stereo not drawn), the inhibition was 29%.
With `COc1ccc(C)cc1NC(=O)C(=O)NCc1ccncc1` the figure was 55% (active); with `CCc1ccc(/C=C2/SC(=S)N(CCC(=O)O)C2=O)cc1`, 8%.
With `COc1ccc(-c2nn(-c3ccccc3)cc2/C=N/NS(=O)(=O)c2ccccc2)cc1` the figure was 15%.
The result for `Cc1cc(C(=O)Nc2ccc(S(=O)(=O)Nc3nccs3)cc2)ccc1[N+](=O)[O-]` reads 6%.
As to `CCOc1cc(C=O)cc(Br)c1OCc1ccc([N+](=O)[O-])cc1`, the inhibition was 28%.
With `CCOC(=O)CNC(=O)c1cc(C(=O)OC)cc([N+](=O)[O-])c1` the figure was 52% (active); with `COc1ccc(-n2c(O)c(C=Nc3ccc(Cl)cc3)c3ccccc3c2=O)cc1`, 11%; with `O=C(Nc1ccc(F)cc1F)c1cccc(I)c1`, 4%.
The result for `Cc1cc2nc(-c3ccc(NC(=O)c4cccc([N+](=O)[O-])c4C)cc3)oc2cc1C` reads 15%.
With `FC(F)(F)Oc1ccc(N=Cc2ccc(Br)s2)cc1` the figure was 8%; with `COc1ccc(/C=C/C(=O)N2c3ccc(C)cc3-c3c(ssc3=S)C2(C)C)cc1OC`, 57% (active).
As to `CC(=O)c1ccc(-n2c(C)ccc2C)cc1`, the inhibition is 0%.
Turning to `CCC(C)NC(=O)CSCc1ccccc1Cl` (stereo not drawn), the inhibition is 0%.
With `O=C1NC(=Nc2cccc(O)c2)S/C1=C/C(Cl)=C/c1ccc([N+](=O)[O-])cc1` the figure was 51% (active).
Take `COc1cccc(-c2nc3cc(NC(=O)/C=C\c4ccccc4)ccc3o2)c1`: the inhibition was 62% (active).
With `O=C(CCCN1C(=O)/C(=C/c2ccccc2Cl)SC1=S)Nc1cccc(F)c1` the figure was 14%.
With `CCOC(=O)C1=C(C)N=c2s/c(=C\c3ccc(-c4ccc(Cl)cc4)o3)c(=O)n2C1c1ccc(OC)cc1OC` (stereo not drawn) the figure was 51% (active); with `CCOC(=O)c1c(NC(=O)c2cc(-c3ccc(OC)cc3)nc3ccccc23)sc2c1CCCCC2`, 5%; with `COc1ccc(C2=C/C(=C/c3ccccc3OC)C(=O)O2)c(OC)c1`, 2%.
Regarding `Cc1ccccc1-c1nc2cc(NC(=O)c3ccc(-c4ccccc4[N+](=O)[O-])o3)ccc2o1`, the inhibition is 37%.
The result for `COc1ccc(CNC(=O)c2ccc(Cl)c(Cl)c2)cc1` reads 8%; that for `O=C(NN1C(=O)/C(=C/c2ccc(O)c(O)c2)SC1=S)c1ccc(Br)cc1`, 58% (active).
Take `Cc1ccc(S(=O)(=O)NC(=O)OC(c2ccccc2)C(F)(F)F)cc1` (stereo not drawn): the inhibition is 0%.
The result for `Cc1cc(C)c(S(=O)(=O)N2CCCC2=O)c(C)c1` reads 0%; that for `COc1cccc(N/C=C(\C#N)c2nc(-c3ccc(O)c(OC)c3)cs2)c1`, 13%.
The result for `COc1cc(C(=O)Nc2ccc(/C=C/C(=O)c3ccccc3)cc2)cc(OC)c1OC` reads 63% (active).
The result for `O=C(N/N=C/c1ccc2ccccc2c1)c1ccc(O)c(O)c1` reads 73% (active); that for `O=C(CSc1nc2ccc(N3C(=O)c4ccccc4C3=O)cc2s1)c1ccc(Cl)cc1`, 56% (active).
In the case of `NS(=O)(=O)c1ccc(CNC2CC(=O)N(CCc3ccccc3)C2=O)cc1` (stereo not drawn), the inhibition was 9%.
As to `CCN1C(=O)/C(=C2\SC(=S)N(c3ccc(Br)cc3)C2=O)c2ccccc21`, the inhibition was 57% (active).
The result for `Cc1ccc(-c2nc3ccccc3s2)cc1NC(=O)COc1ccccc1` reads 10%; that for `COc1ccccc1C(=O)NC(=S)Nc1cc(-c2nc3ccccc3o2)ccc1C`, 10%.
With `O=C1S/C(=C/c2ccc(F)cc2)C(=O)N1CNc1ccc(I)cc1` the figure was 4%.
On to `CCOc1cc(CN2CCCCC2)ccc1OC`, for which the inhibition was 19%.
As to `CCOc1ccc(N2C(=O)/C(=C/c3ccc(OCc4cccc(C(=O)O)c4)cc3)C(=O)NC2=S)cc1`, the inhibition was 5%.
For `O=c1/c(=C/c2ccc(-c3ccccc3)o2)sc2nc3ccccc3n12`, the inhibition is 9%.
The result for `O=C(NC(=S)Nc1cccc(-c2nc3cc(Cl)ccc3o2)c1)c1ccc(Br)cc1` reads 9%; that for `CC1(C)CC(=O)c2cc(C(=O)NCc3ccccc3)c(=O)n(-c3ccccc3)c2C1`, 15%; that for `CCOc1cc(/C=C(/C#N)C(=O)Nc2cc(Cl)ccc2Cl)ccc1O`, 51% (active).
With `O=C1NC(=S)N(c2ccccc2F)C(=O)/C1=C/c1ccc(N2CCCC2)o1` the figure was 14%; with `COc1ccc(OCC(=O)Nc2sc3c(c2C(N)=O)CCCC3)cc1`, 41%; with `COc1cc(CN2CCN(Cc3ccc4c(c3)OCO4)CC2)c([N+](=O)[O-])cc1OC`, 6%.
`O=C(CSCc1ccccc1Cl)Nc1cccc(Br)c1`: the inhibition is 17%.
Turning to `COC(=O)c1sc(NC(=O)C2CC3CCC2C3)c(C(N)=O)c1C` (stereo not drawn), the inhibition is 11%.
Turning to `COc1ccc(C(=O)NC(=S)Nc2ccc(Cl)cn2)cc1Br`, the inhibition was 23%.
`c1ccc(CNc2nc(-c3ccccc3)[n+](-c3ccccc3)s2)cc1`: the inhibition was 52% (active).
In the case of `O=C(Nc1ccc2oc(-c3cccc(Cl)c3)nc2c1)c1sc2ccccc2c1Cl`, the inhibition was 20%.
Regarding `Cc1cccc(C(=O)Nc2cccc(C(=O)Nc3ccccc3Cl)c2)c1`, the inhibition is 13%.
The result for `O=Cc1cc(Cl)c(OCc2ccc(F)cc2)c(Cl)c1` reads 41%.
Consider `CN1C(=O)CS/C1=N/S(=O)(=O)c1ccc([N+](=O)[O-])cc1`, for which the inhibition was 10%.
The result for `COc1ccccc1CC(=O)Nc1cccc(C)c1` reads 0%; that for `Cc1ccc(OCCOCCN2CCC(C)CC2)cc1`, 15%; that for `COc1ccc(/C=C/C(=O)Nc2ncc(Cc3ccccc3Cl)s2)cc1`, 54% (active).
`CCOC(=O)Cc1csc(N/N=C\c2c(Cl)ccc(Cl)c2Cl)n1`: the inhibition is 20%.
The result for `O=c1c(-c2ccccc2Cl)c(C(F)(F)F)oc2c(O)c(O)ccc12` reads 41%; that for `O=C1NC(=S)NC(=O)C1=Cc1ccc(OCc2ccccc2Cl)cc1`, 35%.
With `CCOC(=O)c1ccc(-c2ccc(/C=C3/C(=O)NC(=O)N(Cc4ccco4)C3=O)o2)cc1` the figure was 34%; with `Cc1cccc(C)c1NC(=O)c1ccc(N(C)S(=O)(=O)c2ccccc2)cc1`, 57% (active).
The result for `CS(=O)(=O)N(Cc1ccc(Cl)cc1)c1ccc(C(=O)Nc2cccc(C(F)(F)F)c2)cc1` reads 1%; that for `O=C(O)CCC(=O)NNC(=O)c1ccncc1`, 10%; that for `COC(=O)c1ccccc1NC(=O)COc1ccc2ccccc2c1`, 38%.
As to `COc1ccc(C)cc1NC(=O)C(=O)NCc1ccc(Cl)cc1`, the inhibition is 44%.
The result for `O=C1NC(=S)S/C1=C\c1ccc(OS(=O)(=O)c2cccc([N+](=O)[O-])c2)cc1` reads 31%.
With `COc1ccc(C(=O)NC(=S)Nc2ccc(-c3nc4ccc(C)cc4o3)cc2)cc1` the figure was 12%.
With `CC1=NN(c2ccc(S(N)(=O)=O)cc2)C(=O)/C1=C\c1ccc(-c2cc([N+](=O)[O-])ccc2C)o1` the figure was 42%.
With `Brc1cccc(-c2nc(-c3cccnc3)no2)c1`, the inhibition was 28%.
The result for `Cc1cn(C(=O)C(C)N2C(=O)c3ccccc3C2=O)c(C)n1` (stereo not drawn) reads 53% (active).
With `O=C1NC(=S)N(c2cccc(Br)c2)C(=O)/C1=C/c1cccn1-c1ccccc1` the figure was 39%; with `COc1ccc(/C=N/NC(=O)CN2CCSCC2)c(C)c1C`, 7%; with `O=C(O)COc1ccc(N2C(=O)CCC2=O)cc1`, 12%.
With `O=C(NC(=S)Nc1cc(-c2nc3ccccc3o2)ccc1Cl)c1ccccc1Br` the figure was 9%; with `COc1cccc2cc(-c3csc(Nc4ccccc4C)n3)c(=O)oc12`, 20%; with `O=C(N/N=C/c1ccc(O)c(O)c1)c1cccc(I)c1`, 44%.
Take `Cc1c(OCc2c(F)cccc2Cl)ccc2c3c(c(=O)oc12)CCC3`: the inhibition is 0%.
Turning to `CC(=O)C1C(=O)c2cc([N+](=O)[O-])ccc2C1=Nc1ccc(Br)cc1` (stereo not drawn), the inhibition is 6%.
The result for `O=C1NC(=O)C(=Cc2ccccc2OCc2ccccc2F)C(=O)N1` reads 4%; that for `Cc1ccc(C(=O)Nc2ccc3oc(-c4c(F)c(F)c(F)c(F)c4F)nc3c2)cc1`, 52% (active).
For the compound `COc1ccc(C(=O)CC(C(C)C)C(C=C(C)C)C(=O)c2ccc(OC)cc2)cc1` (stereo not drawn), the inhibition was 29%.
With `CC(=O)N(C1=C(N(C)C)C(=O)c2ccccc2C1=O)c1ccc(Br)cc1` the figure was 1%; with `O=C(Nc1cccc(C(F)(F)F)c1)c1cc([N+](=O)[O-])ccc1Cl`, 7%; with `CCOC(=O)C1=C(C)N=c2s/c(=C\c3ccc([N+](=O)[O-])o3)c(=O)n2C1c1ccc(SC)cc1` (stereo not drawn), 20%.
As for `COc1ccccc1CC(=O)Nc1ccc(F)cc1F`, the inhibition was 55% (active).
The result for `O=C(Nc1ccc(I)cc1)c1ccc([N+](=O)[O-])o1` reads 0%; that for `C=CCOc1ccc(-c2nc3sc4c(c3c(=O)[nH]2)CCCC4)cc1OC`, 30%.
The result for `CCOC(=O)C1=c2s/c(=C\c3ccc(O)cc3)c(=O)n2C(N)=C(C#N)C1c1ccc(O)cc1` (stereo not drawn) reads 67% (active).
With `Cc1ccc(Cc2cnc(NC(=O)c3ccc(Br)cc3)s2)cc1` the figure was 0%.
With `CCOC(=O)c1c(NC(=O)CN2C(=O)S/C(=C\c3ccccc3)C2=O)sc2c1CCCC2`, the inhibition was 10%.
`CCOC(=O)/C(=N/Nc1cccc(C)c1)c1csc(N)n1`: the inhibition is 10%.
With `COc1ccc(-c2csc(NC3OC(=O)c4c3ccc(OC)c4OC)n2)cc1` (stereo not drawn) the figure was 20%.
Take `Cc1cc(C)c2nc3s/c(=C\c4ccc(Cl)cc4Cl)c(=O)n3c2c1`: the inhibition is 0%.
With `Cc1ccccc1N=Cc1c(O)n(Cc2ccccc2)c(=O)[nH]c1=O` the figure was 57% (active); with `CC(=O)c1cccc(NC(=S)NC(=O)c2ccc(C)cc2)c1`, 17%.
With `CCC(CC)C(=O)Nc1ccc(Cl)cc1Cl` the figure was 13%; with `Cc1ccc(C)n1-c1ccccc1C(=O)O`, 15%.

In general, inhibition refers to the change of the read-out against control, counted positive when it falls.
